Data from ChEMBL document CHEMBL3988442, “University of Dundee, Small-Polar-MMV Screening Library” (2021).
The whole screen tested about 48,000 compounds, of which about 13,000 (27%) showed an effect of 50% or more. The list shows a part of the results.

system: Wolbachia pipientis; experiment: Anti-Wolbachia Cell-Based Screen; format: functional; set-up: scale not given: in the data most compounds retested in dose-response had high values; details: 5 µM

Compound	Percent Effect [%]
CCN1CCc2nc(N3CCOCC3)nc(NC(C)C)c2C1	-4.113
Cc1ccc(CN2CCC3(C2)C(=O)N(CC2CC2)c2ccccc23)s1.O=C(O)C(F)(F)F (centres undefined)	106.7
CC(C)Oc1cc(N2CCN(Cc3ccsc3)C(CCO)C2)nc(N)n1 (centres undefined)	-3.773
Cc1nc(CNC(=O)C(C)Oc2ccccc2F)no1 (centres undefined)	94.07
COCCCC1CCCCN1C(=O)c1ccc(SCCO)cc1 (centres undefined)	-1.649
COc1cccc(C(=O)N2C[C@@H](CN(C)CCO)[C@@H](CO)C2)c1C	-4.304
Cc1cnccc1CN(C)C1CCN(c2ncnc3[nH]cnc23)CC1	-3.937
CCCc1cc(CNc2cc(CCC)nc3ccnn23)on1	-13.04
c1ccc(C2CCCCN2Cc2nc(-c3cnccn3)no2)nc1 (centres undefined)	12.62
Cc1ccc(CN2CCn3c(COc4cccnc4)cnc3C2C)o1.O=C(O)C(F)(F)F.O=C(O)C(F)(F)F (centres undefined)	105.5
Cc1cc(NC(=O)CN2CCn3c(nnc3C(C)C)C2)on1	-16.14
c1ccc(OCCSC2=NCCN2)cc1	-0.348
O=C(CC1CC1)N(Cc1cccnc1)CC1CCN(C2CCCC2)CC1	-16.06
COC(=O)C(C)CN(C)S(=O)(=O)c1c(Br)cc2[nH]c(=O)oc2c1Cl (centres undefined)	24.19
CS(=O)(=O)N1C[C@@H]2COC[C@]2(COCC(=O)N2CCCC2)C1	114.9
CN(CC1(O)CCCN(CCC2CCCCC2)C1=O)C1CCOCC1 (centres undefined)	-1.971
Cc1nn(C)c(N2CCOCC2)c1CNC1CCOc2ccccc21 (centres undefined)	-6.51
Cc1cc(C)nc(Nc2cccc(C3CCCN(CCO)C3)n2)n1 (centres undefined)	75.7
COC(=O)CSc1nnc(CCNC(=O)OC(C)(C)C)o1	120.8
O=C(O)C(F)(F)F.O=C1CC2(CCN(CCO)C2)CN1c1cccc(F)c1 (centres undefined)	6.062
O=C(NCCN1CCOCC1)NCc1ccc(-n2cccn2)cc1	-7.54
O=C(NCc1nc2ccccc2[nH]1)c1cnn2c1OCCC2	8.573

Compound	Percent Effect [%]
O=C(c1cccc(S(=O)(=O)NCCCn2cccn2)c1)N1CCOCC1	-8.398
Cc1csc(N2CCN(C(=O)Cc3ccsc3)CC2)n1	4.933
CCc1[nH]c2c(CNC(=O)[C@@H]3CCCN3C)cc(C)cc2c1C	16.75
CC(C)c1nccc(CN(C)Cc2cnn(-c3ccccc3)c2)n1	112.3
COCCn1ccc(NC(=O)Nc2ccc(C)cc2)n1	3.618
CCCS(=O)(=O)N1CCC(NC(=O)c2ccc(Cl)s2)CC1	8.314
CN(C)CC(=O)N1CCO[C@@H]2CC(COCc3ccncc3)C[C@H]21 (some centres undefined)	100.6
CN(CCCc1n[nH]c(N)c1C#N)C(=O)Nc1cc(Cl)cc(Cl)c1	9.984
Cc1nn(CC(=O)Nc2ccc(F)cc2)c(N)c1C#N	-10.06
CN(Cc1cccnc1)CC1CCOc2ccccc2C1 (centres undefined)	1.385
Cc1cnc(CNC(=O)[C@@H]2CC[C@@H]3[C@@H](CCN3Cc3ccco3)O2)cn1	-4.994
COCC1CN(C(=O)c2ccc(C)o2)Cc2nccn2C1 (centres undefined)	-22.35
CC(=O)N1CCCN(C(=O)NCCCN(C)S(C)(=O)=O)CC1	-3.578
c1cc(C[C@H]2[C@H](N3CCOCC3)CCN2Cc2ccoc2)ccn1	0.9808
CCC(Nc1nc(C(C)C)nc2c1cnn2C)c1ccc(O)cc1 (centres undefined)	-13.26
CCC(=O)Nc1ccc(F)c(S(=O)(=O)NC(C)(C)C)c1	-7.233
CC(c1ccc(F)cc1)n1ccnc1-c1cc2n(n1)CCCNC2 (centres undefined)	-9.513
c1cnnc(N2CCCC(NCc3ccc(-n4cccn4)cc3)C2)c1 (centres undefined)	-2.089
Cn1ncc(C2CC(=O)NCc3nc4ccccn4c32)c1C1CC1 (centres undefined)	1.817
CNC(=O)c1cccc(CN2CCC(N(C)Cc3noc(C)n3)C2)c1 (centres undefined)	9.379
CCc1cc(-c2ccnc3c2ccn3C)nc(N2CCOCC2)n1	67.54
CCN(CC)C1COc2c(cc(Br)c(C)c2C)C1=O (centres undefined)	131.7

Compound	Percent Effect [%]
O=C(c1ccn(-c2cccc(Cl)c2)n1)N1CCN(C2CC2)CC1	7.351
CC(NC(=O)NCc1cc(Br)cs1)c1ccccn1 (centres undefined)	100.4
Cc1cnn(C2CN(CC(=O)N(C)Cc3cccs3)C2)c1	-27.07
Cc1cnn(C2CCCN(C(=O)c3ccc(Cn4ccnc4)cc3)C2)c1 (centres undefined)	106.9
CCS(=O)(=O)c1ncc(CN2CCN(C)CC2)n1CCc1ccccc1	2.419
COc1ccc(C(=O)N(C)Cc2nnc3ccccn23)c(OC)c1OC	155.5
O=C(NCc1csc(Cc2ccccc2)n1)C1NCCc2[nH]cnc21 (centres undefined)	-10.41
O=C(c1cccc(O)n1)N1CCC(O)(CN2CCC(F)(F)CC2)C1 (centres undefined)	119.2
Cc1nc(C2CCN(C(=O)c3cscn3)CC2)c2sccn12	123.8
CC(c1cccnc1)N1CCN(CCc2ccccn2)CC1 (centres undefined)	-1.072
Clc1cnccc1N1CCC(OC2CCOCC2)CC1	-17.26
Cc1ccc2nc(C)c(C)c(C(=O)N3CCN(c4nccs4)CC3)c2c1	-13.27
COc1cncc(N2CCN(Cc3ccncc3Cl)CC2)n1	-15.95
CC(C)[C@H]1CN(C2Cc3ccccc3C2)C[C@@H]1NS(=O)(=O)N(C)C	-3.523
O=C(O)c1cncc(Cc2ccccc2F)c1	172.6
COC(C)(C)C(=O)N1CCC(c2cc(CN(C)C)n(C)n2)CC1.Cl	119.7
Cc1cc(C)n(Cc2ccc(-c3noc(C(=O)NCCO)n3)cc2)n1	112.8
Cc1nonc1CN(C)CC1(O)CCCN(CCC2CCCCC2)C1=O (centres undefined)	3.713
Cn1cc(C2CCCN2Cc2csc(-c3ccsc3)n2)cn1 (centres undefined)	2.773
Cc1nc(-c2cccc(C(=O)O)c2)c[nH]1	12.51
CCO[C@@H]1CC[C@H]2[C@H]1OCCN2Cc1ccc(F)cc1	96.26
CC1CN(C(=O)c2cnn(-c3ccccn3)c2C(C)C)CC(C)(C)O1 (centres undefined)	3.589

Compound	Percent Effect [%]
Cc1ccc(N2CC3(COCCN(Cc4cnn(C)c4)C3)OCC2=O)s1.O=C(O)C(F)(F)F (centres undefined)	-8.814
Cc1cc(C(=O)NCCCn2nccc2C2CC2)c(=O)[nH]c1C	-16.3
COc1c(CNCc2ccccc2CN2CCOCC2)c(C)nn1C	9.735
COCCN1CC(Nc2nc(C3CCCC3)nc3c2cnn3C)CC1=O (centres undefined)	-0.7638
CC(NC(=O)CCCC(=O)c1cccs1)c1nnc2n1CCC2 (centres undefined)	92.19
CC(=O)Nc1nc(C(=O)NCCOc2ccccc2)cs1	-21.48
COCc1nc(C(=O)N2CCCCC2Cn2cc(C)cn2)cs1 (centres undefined)	2.393
CCN(CC)[C@@H]1CN(C(=O)c2ccnnc2)[C@@H]2CCCO[C@H]12.O=C(O)C(F)(F)F	-6.627
O=C(OCCF)c1cccc(C(=O)N2CCCC2)n1	7.504
CCCN(CC1COc2ccccc2O1)C(=O)CCN1C(=O)CCC1=O (centres undefined)	23.62
CCC(=O)NCCCn1c(-c2cccnc2C)cc2cccnc21.Cl	116.3
CC1CCN(Cc2cc(=O)[nH]c(=O)[nH]2)CC1	-40.44
Cc1cc(C)n(CC2CN(CC(=O)Nc3c(C)n[nH]c3C)CCO2)n1 (centres undefined)	-5.671
CC1CN(Cc2nccn2C)CCN1c1ccc2nncn2n1 (centres undefined)	2.712
Cc1cccc(-c2nc(C)nn2CN2CCN(c3ncccn3)CC2)c1	-20.31
CCC(C(=O)NC1(C(N)=O)CCCC1)n1cccn1 (centres undefined)	-7.452
COc1ccc(C(CO)NC(=O)Nc2cccnc2)cc1 (centres undefined)	-17.84
O=C(NCc1ccc(Cl)cc1Cl)NCC1(O)CCSC1 (centres undefined)	-14.06
NC(=O)CSc1nccc(-c2ccc3c(c2)OCO3)n1	94.21
c1ccc(CNCC2Cn3nncc3CO2)nc1 (centres undefined)	-9.384
O=C(Nc1cc(F)ccc1OCC1CCCO1)N1CCCC1 (centres undefined)	75.82
Cc1cc(C)nc(Nc2cccc(C3CCCN(S(C)(=O)=O)C3)n2)n1 (centres undefined)	85.5

Compound	Percent Effect [%]
c1cc(-c2cnc(C3CCNCC3)cn2)n[nH]1	125.1
CCN1CC(C(=O)N2CCN(c3cnn(C)c(=O)c3)CC2)CCC1=O (centres undefined)	2.003
CCc1ccccc1OCCN1C[C@@H](NS(C)(=O)=O)[C@H](C(C)C)C1	0.8676
Cc1cc(-c2cnc(NC3CCCC3)nc2-c2ccoc2C)on1	-4.074
Cc1cccc(CN2C[C@@H]3COC[C@]3(CNC(=O)C3CCC3)C2)c1.O=C(O)C(F)(F)F	92.72
O=C(O)C(F)(F)F.O=C([C@@H]1C[C@@H]2CCN(C3CCOCC3)C[C@@H]2O1)N1CCCC1	130.2
COc1ccccc1OCCC(=O)N1CCCC1Cn1cccn1 (centres undefined)	114.3
Cc1nc2ccccc2nc1CN1CCCC(Cn2cncn2)C1 (centres undefined)	-7.654
CN(C)c1ncccc1CNS(=O)(=O)c1cc(F)ccc1F	114.6
COCCC(=O)N1CCCC([C@@H]2C[C@H](C(F)F)n3ncnc3N2)C1 (some centres undefined)	128.9
Cc1nn(C)c(N(C)C)c1CNC(C)COc1ccc(F)cc1 (centres undefined)	102.4
COc1cc(C(C)NCc2c[nH]nc2C)ccc1OCCO (centres undefined)	-5.579
Cc1nc(CCN)cc(N2CCCN(C(=O)c3ccco3)CC2)n1	-5.504
Cn1nc(C(=O)N(CC(F)(F)F)c2cccc(Cl)c2)ccc1=O	-17.45
Cc1cccc(CN2CCCC(O)(CNCc3ncccc3C)C2=O)c1 (centres undefined)	4.315
O=C(Nc1ccc(OCc2cccc(F)c2)c(F)c1)C1COCCO1 (centres undefined)	-24.38
CCSc1cc(C(=O)N(Cc2cnn(C)c2)C(C)C)ccn1	-10.41
COc1ccc(C(=O)N(C)Cc2cc(C)on2)c(F)c1	9.615
CN(Cc1cncnc1)Cc1cn2c(n1)CN(C1CCOC1)CC2.O=C(O)C(F)(F)F.O=C(O)C(F)(F)F (centres undefined)	-14.81
CN1CCN(c2ncnc3c2CCN(S(=O)(=O)C2CC2)CC3)CC1.O=C(O)C(F)(F)F	114.5
Cc1noc(CNc2ccccc2N2CCCCC2)n1	5.096
